Measured values taken from PubChem BioAssay AID504332 (National Center for Advancing Translational Sciences (NCATS), 2011).
In all, about 350,000 compounds went through this assay and about 31,000 (8.9%) were called active. Inconclusive results (about 15%) are left out. The call rests on the fitted dose curve; in most records, active means well fitted inhibition curve with a large enough effect; inconclusive means small, poorly fitted or top-dose-only effect; inactive means no such curve, though single readings can be large or run the other way. The sample as a whole holds a higher share of actives than the screen did.

Target: Histone-lysine N-methyltransferase EHMT2 (Homo sapiens) (UniProt Q96KQ7)
Sequence (Q96KQ7 913-1193 limits assumed): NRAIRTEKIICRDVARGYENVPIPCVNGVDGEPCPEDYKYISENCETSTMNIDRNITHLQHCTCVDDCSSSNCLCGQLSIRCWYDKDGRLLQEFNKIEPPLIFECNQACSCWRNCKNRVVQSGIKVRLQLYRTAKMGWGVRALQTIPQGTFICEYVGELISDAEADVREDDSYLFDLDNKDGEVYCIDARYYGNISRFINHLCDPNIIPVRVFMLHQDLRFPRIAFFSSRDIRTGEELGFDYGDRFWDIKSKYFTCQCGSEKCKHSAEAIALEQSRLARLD
Test: qHTS Assay for Inhibitors of Histone Lysine Methyltransferase G9a; further: nearly all actives have a fitted effect of over 75% in size
Conditions: G9a H3K9 monomethylation, AlphaScreen, 2 h; series mostly up to 59 µM; activity, negative = inhibition: at the top concentration
Procedure, shortened: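 Using a bead-based AlphaScreen, monomethylated H3K9 product from 2 h room-temperature reactions (G9a 20 nM, peptide 500 nM, SAM 20 uM) was detected with 0.5 ug/mL rabbit anti-H3K9me1 antibody.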
On the % scale 0 is the no-effect control and ±100 the full control effect; potency means the concentration at half of the fitted maximal effect.

Structure (SMILES) | activity, negative = inhibition | Potency
COc1ccc(Nc2cc(C(=O)NCCCN(C)c3ccccc3)c3ccccc3n2)c(OC)c1 | – | 7.94 µM (active)
CCc1ccc(S(=O)(=O)n2ccnc2)cc1 | 1.45% (inactive) | –
Cc1sc2ncnc(N3CCC(C(=O)Nc4ccc(F)cc4Cl)CC3)c2c1C | -22.6% [at 12.7 µM] (inactive) | –
CN1C(=O)c2cccc3c(N)ccc(c23)C1=O | -11.1% [at 2.33 µM] (inactive) | –
CCOc1ccc(N(CC)C(=O)c2noc3c2COc2ccc(C)cc2-3)cc1 | 10.9% (inactive) | –
COc1ccccc1NC(=O)c1oc2ccccc2c1NC(=O)COc1ccccc1OC | -17.6% (inactive) | –
Cc1ccc(CN2CC(C(=O)NNC(=O)Cn3ccc(C(F)(F)F)n3)CC2=O)cc1 (stereo not drawn) | -2.67% [at 12.7 µM] (inactive) | –
O=C(c1ccccc1)c1cc(-c2ccccn2)c(N2CCOCC2)s1 | -7.68% [at 102 µM] (inactive) | –
CCOCCn1c(-c2ccccc2)nc2ccccc21 | 17.2% [at 102 µM] (inactive) | –
O=C(OCC(=O)N1CCc2ccccc21)c1ccc([N+](=O)[O-])cc1 | -12.4% [at 2.33 µM] (inactive) | –
O=C(N[C@@H](Cc1ccccc1)C(=O)OCc1ccccc1)c1nc[nH]c1C(=O)NC1CCNCC1 | -7.95% [at 2.33 µM] (inactive) | –
COc1ccccc1CNS(=O)(=O)c1cc(C(=O)NCc2ccccn2)c(Cl)cc1Cl | -12.7% [at 102 µM] (inactive) | –
OCC[C@H]1C[C@@H](O)[C@H](O)[C@]2(OCCCc3ccccc32)O1 | -3% [at 12.7 µM] (inactive) | –
COc1cc(C(=O)NCc2cc3cc(Cl)ccc3n2C)cc(OC)c1OC | -11.8% [at 102 µM] (inactive) | –
COc1ccc(Cn2c(=S)[nH]c3cc(C(=O)NCCCN4CCOCC4)ccc3c2=O)cc1 | – | 10 µM (active)
COc1cc2ccccc2cc1C(=O)Nc1ccc(NC(=O)c2cccs2)cc1 | 28.3% [at 102 µM] (inactive) | –
CCc1ccc(CN(Cc2ccco2)C(=O)COc2ccc(Cl)c(C)c2)cc1 | 91.2% (inactive) | –
COC(=O)c1c(-c2ccc(C)cc2)csc1N | – | 31.6 µM (active)
C/C(=C/c1ccccc1)C(=O)N1CCN(c2ccccc2)CC1 | -3.56% [at 102 µM] (inactive) | –
Cc1ccc(-c2nc(-c3cccnc3)sc2CC(=O)Nc2ccc(C)c(Cl)c2)cc1 | – | 8.91 µM (active)
Cn1nnc2c(N3CCN(c4ccccc4)CC3)ncnc21 | 1.37% (inactive) | –
O=C(Nc1cn(-c2ccccc2)nc1-c1ccccc1)c1ccccc1 | -4.14% (inactive) | –
O=C1Nc2ccccc2/C1=C/c1ccnc2ccccc12 | 3.63% [at 102 µM] (inactive) | –
COc1ccccc1CNC(=O)c1ccccc1NC(=O)c1nsc2ccccc12 | -2.06% (inactive) | –
Fc1ccc(-c2nc(Nc3cccc(Cl)c3)nc3c2COc2ccccc2-3)cc1 | -3.69% (inactive) | –

Structure (SMILES) | activity, negative = inhibition | Potency
CCOC(=O)c1cc2c(=O)n3ccccc3nc2n(CC2CCCO2)c1=NC(=O)c1ccc(C(C)(C)C)cc1 (stereo not drawn) | 7.45% (inactive) | –
Cn1cnc([N+](=O)[O-])c1Nc1ccccc1O | – | 25.1 µM (active)
O=C(CSc1cn(CC(=O)N2CCOCC2)c2ccccc12)Nc1ccccc1 | 2.17% (inactive) | –
COc1ccc(-c2onc(C)c2C)cc1S(=O)(=O)NCCc1ccccc1 | 4.98% (inactive) | –
C/C(=N\OC(=O)c1ccccc1)c1c(C)nc2cc(C)ccn12 | – | 50.1 µM (active)
Cc1ccc(-c2csc3nnc(SCC(=O)NCc4ccco4)n23)cc1 | – | 17.8 µM (active)
Fc1ccc(CN2CCc3nc(Nc4ccccc4)ncc3C2)cc1F | -40.7% (inactive) | –
CCc1ccc(C2C(C#N)=C(N)N(N(C)C)C3=C2C(=O)CCC3)s1 (stereo not drawn) | -12.3% (inactive) | –
Cc1ccc(S(=O)(=O)Nc2nc3ccccc3s2)cc1[N+](=O)[O-] | -3.63% [at 102 µM] (inactive) | –
O=c1oc2ccc(C#CC3(O)CCCCC3)cc2cc1-n1cc(-c2ccsc2)nn1 | -0.586% [at 0.501 µM] (inactive) | –
CS/C(=C\C(=O)c1ccco1)Nc1ccccc1Cl | – | 50.1 µM (active)
CCCCn1c(SCC(=O)N2CCCC2=O)nc2cc(S(N)(=O)=O)ccc21 | 76.1% [at 2.33 µM] (inactive) | –
Cc1ccc2nc(SCC(=O)N3CCN(c4ccccc4)CC3)nc(=O)n2c1 | -0.43% [at 0.501 µM] (inactive) | –
Cc1noc(C)c1C(=O)NCC1COc2ccccc2O1 (stereo not drawn) | -3.43% [at 2.33 µM] (inactive) | –
CCOC(=O)c1ccc(NC(=O)C2CCN(S(=O)(=O)c3ccc4c(c3)CCCC(=O)N4)CC2)cc1 | -28.9% (inactive) | –
CCOc1ccc(NC(=O)c2ncoc2-c2ccco2)cc1 | 7.16% (inactive) | –
O=C1NCCn2nc3ccccc3c21 | 16.4% [at 2.33 µM] (inactive) | –
O=C(/C=C/c1ccc(Cl)c([N+](=O)[O-])c1)c1cccnc1 | – | 39.8 µM (active)
COc1ccccc1N1CCN(S(=O)(=O)CCNC(=O)COc2ccc(F)cc2)CC1 | 5.42% (inactive) | –
Cc1nc(N)sc1N=Nc1c(C)n(C)n(-c2ccccc2)c1=O | -3.39% [at 12.7 µM] (inactive) | –
O=C(CCn1c(=S)[nH]c2cc3c(cc2c1=O)OCO3)NCc1ccc(Cl)cc1 | 53.9% (inactive) | –
Cc1ccccc1-c1nc(SCC(=O)N(C)c2ccccc2)c2c(=O)n(C)c(=O)n(C)c2n1 | -0.81% (inactive) | –
CCOC(=O)[C@H]1[C@H]2COc3cc(OC)ccc3[C@@H]2N2C(=O)N(c3ccc(Br)cc3)C(=O)[C@@]12C | -5.49% [at 102 µM] (inactive) | –
CCOC(=O)c1nn(-c2cccc(C)c2)cc1C(=O)c1ccccc1 | -45.6% [at 2.33 µM] (inactive) | –
Fc1ccc(-n2ncc3c(Nc4ccc(Oc5ccccc5)cc4)ncnc32)cc1 | -1.42% (inactive) | –

Structure (SMILES) | activity, negative = inhibition | Potency
COc1ccc(CNC(=O)CC2Oc3ccc(C)cc3NC2=O)cc1 (stereo not drawn) | 7.92% (inactive) | –
CCOC(=O)c1ccccc1NC(=O)c1nn(-c2ccc(OC)c(Cl)c2)c(=O)c2c1c1ccccc1n2C | -23.6% (inactive) | –
CCc1ccc(NC(=O)CCNS(=O)(=O)c2cccs2)cc1 | 23.6% [at 102 µM] (inactive) | –
COc1ccc(C(=O)NCc2nnc(SCCOc3ccccc3)n2C)cc1 | 13.9% [at 12.7 µM] (inactive) | –
CCn1cc2nc(SCc3ccccc3Cl)n(CCc3ccccc3)c(=O)c2n1 | -9.1% (inactive) | –
CCCCN(Cc1ccccc1)C(=O)C1CCN(Cc2sccc2C)CC1 | – | 14.1 µM (active)
O=C(NCCCN1CCOCC1)c1ccc([N+](=O)[O-])cc1[N+](=O)[O-] | -1.45% (inactive) | –
CCn1cc(C(=O)NCc2ccccc2)c(=O)c2cc(S(=O)(=O)N3CCCCC3)ccc21 | -1.02% (inactive) | –
O=C(Nc1ccccc1F)c1ccc(S(=O)(=O)N2CCCCCC2)cc1 | 62.1% [at 12.7 µM] (inactive) | –
C/C(=N/NC(=O)C1COc2ccccc2O1)c1ccco1 (stereo not drawn) | 0.125% (inactive) | –
COc1ccccc1C(=O)CSc1cccc[n+]1[O-] | -25.8% [at 102 µM] (inactive) | –
COc1ccc(CCNC(=O)COc2ccc3c(c2)OCO3)cc1 | 13.4% [at 2.33 µM] (inactive) | –
Cc1ccc(NC(=S)N(CCCN2CCCC2)Cc2cccn2Cc2ccc(Cl)cc2)cc1 | – | 50.1 µM (active)
CC(NCc1cccs1)C(=O)Nc1cc(Cl)cc(Cl)c1 (stereo not drawn) | – | 5.01 µM (active)
COc1cc(C)cc(CN2CCC(Cc3ccccc3)CC2)c1O | -9.7% [at 2.33 µM] (inactive) | –
Cc1nc(-c2ccc(F)cc2)c(CC(=O)Nc2cccc(S(=O)(=O)N3CCOCC3)c2)s1 | 9.73% [at 0.501 µM] (inactive) | –
O=C(CN1CCOCC1)Nc1ccccc1 | 41.4% [at 12.7 µM] (inactive) | –
O=C(COc1cccc2c1CCNC2=O)NC1CCCCC1 | 8.64% [at 0.501 µM] (inactive) | –
COC(=O)c1ccccc1SC1CC(=O)N(c2cccc(C)c2)C1=O (stereo not drawn) | – | 44.7 µM (active)
O=C(COC(=O)Cn1cnc2ccccc2c1=O)NCC12CC3CC(CC(C3)C1)C2 | 12.2% (inactive) | –
O=C(c1ccc[nH]c1=S)N1CCN(S(=O)(=O)c2ccc(Br)cc2Cl)CC1 | – | 8.91 µM (active)
CCOc1cccc(NC(=O)C2CCCN(S(=O)(=O)c3ccc(OC)cc3)C2)c1 (stereo not drawn) | -28.2% [at 102 µM] (inactive) | –
Cc1ccccc1CN1CCC(CNC(=O)c2cc3ccc4cccnc4c3[nH]2)CC1 | -2.49% (inactive) | –
Cc1nc2cc(C(F)(F)F)ccc2n1CCNc1nc(-c2cc(Cl)c(N)c(Cl)c2)cs1 | – | 39.8 µM (active)
COc1ccc(-c2nc3c(c(SCC(=O)Nc4ccc(C(=O)O)cc4)n2)Cc2ccccc2O3)cc1 | – | 11.2 µM (active)

Structure (SMILES) | activity, negative = inhibition | Potency
Cc1ccc(NC(=O)CN2C(=O)CC(C)Sc3ccccc32)c(C)c1 (stereo not drawn) | -3.84% (inactive) | –
CC(=O)c1ccc(NC(=O)CSc2nnc(NC(=O)Nc3ccccc3)s2)cc1 | -21.1% (inactive) | –
CCOCCc1nn2c(=O)cc(COC(=O)CNC(=O)c3ccc(C(C)(C)C)cc3)nc2s1 | 27.8% (inactive) | –
CCN(Cc1ccccc1)C(=O)c1cn(-c2cccc(OC)c2)c(=O)c2ccccc12 | – | 11.2 µM (active)
CCn1nc(C(=O)Nc2ccc(N3CCOCC3)cc2)c2ccccc2c1=O | 17.9% [at 12.7 µM] (inactive) | –
Cc1sc(C2C(C#N)=C(N)N(c3cccc(Cl)c3)C3=C2C(=O)CCC3)cc1CN1CCOCC1 (stereo not drawn) | – | 15.8 µM (active)
NCCCC[C@@H]1NC(=O)[C@H](CCC(=O)O)NC(=O)c2cc([N+](=O)[O-])cc(I)c2NCC[C@@H](C(N)=O)NC1=O | – | 14.1 µM (active)
O=C(COC(=O)c1cc2c(s1)CCCC2)NCc1ccccc1Cl | 7.22% [at 102 µM] (inactive) | –
Cc1ccc(OCc2nc3ccccc3n2C)cc1 | 4.42% [at 0.501 µM] (inactive) | –
CCC(C)NC(=O)Cn1c(=O)n(-c2ccc(Cl)cc2)c(=O)c2c3c(sc21)CCCC3 (stereo not drawn) | -9.15% (inactive) | –
CC(=O)Nc1ccc(S(=O)(=O)Nc2ccc(N3CCOCC3)c(F)c2)cc1 | -11.3% (inactive) | –
COc1ccc(CCn2nnnc2C(c2ccccc2)N2CCN(C)CC2)cc1OC (stereo not drawn) | – | 70.8 µM (active)
Cc1cccc(N2CCN(S(=O)(=O)c3ccc4[nH]c5c(c4c3)CCCCC5)CC2)c1C | -34.1% (inactive) | –
Cc1nn(Cc2ccccc2)c(C)c1CNC(=O)c1ccc(F)c(S(=O)(=O)N2CCOCC2)c1 | -14.2% [at 12.7 µM] (inactive) | –
CCOC(=O)Nc1sc(C(=O)N(C)C)c(C)c1C(=O)OCC | 27.3% [at 102 µM] (inactive) | –
CN1C(C(=O)NCc2ccco2)CC2Cn3c(nc4ccccc43)C21 (stereo not drawn) | 16.2% [at 2.33 µM] (inactive) | –
CCN(CC)CCN1C(=O)C2C(C(=O)Nc3ccc(Br)cc3)C3C=CC2(O3)C1C(=O)NC1CCCCC1 (stereo not drawn) | – | 50.1 µM (active)
COc1ccc(OC)c(NC(=O)C2CCN(S(=O)(=O)c3ccc(C)cc3)CC2)c1 | -3.4% (inactive) | –
COCCn1c(SCC(=O)c2cc(C)ccc2C)nc2cc(C(=O)NC3CCCC3)ccc2c1=O | -6.47% (inactive) | –
Cc1cc2c(c(=O)n1Cc1ccccc1)C1O[C@](CCCCN3C(=O)c4ccccc4C3=O)(Cc3ccccc31)O2 | -0.249% [at 2.33 µM] (inactive) | –
O=C(CNS(=O)(=O)c1ccccc1)N1CCN(C(=O)c2ccco2)CC1 | -0.876% (inactive) | –
CCCCN(C(=O)C(CCSC)N1C(=O)c2ccccc2C1=O)c1c(N)n(CCC)c(=O)[nH]c1=O (stereo not drawn) | 17.2% [at 12.7 µM] (inactive) | –
O=C(COC(=O)C1CC2CCCC(C1)C2=O)NC(=O)c1ccccc1 (stereo not drawn) | -4.63% [at 12.7 µM] (inactive) | –
